From PubChem BioAssay (Tox21)
Records with an inconclusive call do not appear. A call without a number means that no potency is given here. A structure can be active in one record and inactive in another. Calls of active or inactive are those of the source. Unless noted, the call rests on the fitted dose curve.

Experiments:
[1] = qHTS assay to identify small molecule agonists of the vitamin D receptor (VDR) signaling pathway - cell viability counter screen (AID 743224; active means well fitted curve in the direction sought with a large enough effect in the repeat runs; an effect the other way counts as inactive or inconclusive; further: series mostly up to about 63 µM; nearly all actives have a fitted effect of over 50% in size)
How it was run: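 Compounds were pin-transferred onto VDR-bla cells plated 4 h earlier; following 16 h incubation at 37C, cell viability was quantified by CellTiter-Glo luminescence after 30 min at room temperature.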

[2] = qHTS assay to identify small molecule antagonists of the vitamin D receptor (VDR) signaling pathway - cell viability counter screen (AID 743225; active means well fitted curve in the direction sought with a large enough effect in the repeat runs; an effect the other way counts as inactive or inconclusive; further: nearly all actives have a fitted effect of over 50% in size)
How it was run: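 Cytotoxicity toward the VDR-bla HEK 293T line was scored by ATP-based CellTiter-Glo luminescence, read in the wells already used for the beta-lactamase readout after 16 h compound treatment under 3 nM 1-alpha,25-dihydroxyvitamin D3 stimulation.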

[3] = qHTS assay to identify small molecule agonists of the NFkB signaling pathway (AID 1159509; active means well fitted curve in the direction sought with a large enough effect in the signal ratio in the repeat runs, not every such curve was filed as active; the % refers to the signal ratio; further: series mostly up to about 61 µM)
How it was run: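 Beta-lactamase reporter assay run in quantitative high-throughput format on an NF-kB-responsive ME-180 line, with 5 hr compound treatment and a FRET-based blue/green fluorescence readout.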

[4] = qHTS assay to identify small molecule agonists of the endoplasmic reticulum stress response signaling pathway (AID 1159516; active means well fitted activation curve with a large enough effect in the signal ratio in the repeat runs, not every such curve was filed as active; the % refers to the signal ratio)
How it was run: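 Using a HeLa line with an ESRE-driven beta-lactamase gene, agonist activity was measured by FRET substrate fluorescence (460 and 530 nm emission) after cells were treated with compounds for 5 hr at 37 C and 5% CO2.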

[5] = qHTS assay to identify small molecule agonists of the endoplasmic reticulum stress response signaling pathway - cell viability counter screen (AID 1159517);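 further: HeLa cells carrying an ER stress response element beta-lactamase reporter; series mostly up to about 61 µM; nearly all actives have a fitted effect of over 50% in size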
How it was run: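 Cytotoxicity of test compounds toward ESRE-bla HeLa cells was assessed after 5 hr exposure. The luminescent CellTiter-Glo signal was measured 30 min after reagent addition.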

[6] = qHTS assay to identify small molecule antagonists of the retinoid-related orphan receptor gamma (ROR-gamma) signaling pathway - cell viability counter screen (AID 1159520; active means well fitted curve in the direction sought with a large enough effect in the repeat runs; an effect the other way counts as inactive or inconclusive; further: nearly all actives have a fitted effect of over 50% in size; further: potency means the concentration at half of the fitted maximal effect)
How it was run: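 Tet-on ROR gamma CHO cells (1,000/well) were plated 4 hr, given compounds in DMSO for 2 hr at 37 C, then induced with 1 uM final doxycycline for 16 hr. Viability was read as ATP by CellTiter-Glo luminescence after 30 min.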

[7] = molecular target: Nuclear receptor ROR-gamma (Homo sapiens) (UniProt P51449); assay: qHTS assay to identify small molecule antagonists of the retinoid-related orphan receptor gamma (ROR-gamma) signaling pathway (AID 1159521; active means well fitted curve in the direction sought with a large enough effect in the repeat runs; an effect the other way counts as inactive or inconclusive; further: nearly all actives have a fitted effect of over 50% in size; further: potency means the concentration at half of the fitted maximal effect)
How it was run: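 Readout: ONE-Glo luciferase luminescence, 30 min at room temperature. System: Tet-on RORγ CHO, RORE-LUC. Sequence: compound 2 h, doxycycline 1 uM final, 16 h at 37 C.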

[8] = qHTS assay to identify small molecule agonists of the AP-1 signaling pathway - cell viability counter screen (AID 1159525); further: nearly all actives have a fitted effect of over 55% in size; further: potency means the concentration at half of the fitted maximal effect
How it was run: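 Each titration point was normalised to DMSO and tetra n-octyl ammonium bromide controls. The read was Cell Titer Glo luminescence after 30 min at RT, following 5 h compound exposure of ME-180 AP-1-bla cells at 37 °C.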

[9] = qHTS assay to identify small molecule agonists of the AP-1 signaling pathway (AID 1159526); further: potency means the concentration at half of the fitted maximal effect
[10] = qHTS assay to identify small molecule agonists of the NFkB signaling pathway - cell viability counter screen (AID 1159515); further: series mostly up to about 61 µM; nearly all actives have a fitted effect of over 55% in size
How it was run: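 Parallel cytotoxicity counter screen in ME-180 cells carrying an NFkB-response-element beta-lactamase reporter, 2,000 cells/well. Compound exposure lasted 5 hr at 37 C, 5% CO2. Cell viability was quantified by CellTiter-Glo luminescence.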

Row | SMILES | outcome [1] | outcome [2] | outcome [3] | outcome [4] | outcome [5] | Potency [6] | Potency [7] | Potency [8] | Potency [9] | outcome [10]
1 | CC(=O)Nc1nnc(S(N)(=O)=O)s1 | inactive | inactive | inactive | inactive | inactive | inactive | inactive | inactive | inactive | –
2 | O=C(O)/C=C\C(=O)O | inactive | – | inactive | inactive | inactive | inactive | inactive | inactive | inactive | –
3 | C1N2CN3CN1CN(C2)C3 | inactive | – | – | – | inactive | inactive | inactive | inactive | inactive | –
4 | OC(Cn1cncn1)(Cn1cncn1)c1ccc(F)cc1F | inactive | inactive | – | inactive | inactive | inactive | inactive | inactive | inactive | inactive
5 | Nc1ccc(C(=O)O)cc1 | inactive | – | – | – | inactive | inactive | inactive | inactive | inactive | inactive
6 | O=NO | inactive | inactive | – | – | inactive | inactive | inactive | inactive | inactive | inactive
7 | Nc1ccn([C@H]2CC[C@@H](CO)O2)c(=O)n1 | inactive | – | – | – | inactive | inactive | inactive | inactive | inactive | –
8 | NC(N)=O | inactive | inactive | – | – | inactive | inactive | inactive | inactive | inactive | –
9 | Cc1noc(NS(=O)(=O)c2ccc(N)cc2)c1C | – | – | – | inactive | inactive | inactive | – | inactive | inactive | inactive
10 | CCCCC(CC)COC(=O)/C=C/c1ccc(OC)cc1 (configuration not stated) | inactive | – | – | – | inactive | inactive | inactive | inactive | inactive | inactive
11 | NC(=O)c1ccccc1O | inactive | inactive | – | – | inactive | inactive | inactive | inactive | inactive | –
12 | O=C(O)CCCCCCCC(=O)O | inactive | inactive | – | – | inactive | inactive | inactive | inactive | inactive | –
13 | Cn1c(=O)c2[nH]cnc2n(C)c1=O | inactive | – | – | inactive | inactive | inactive | – | inactive | inactive | –
14 | O=C1NC(=O)c2ccccc21 | inactive | inactive | – | inactive | inactive | inactive | inactive | inactive | inactive | inactive
15 | Cn1cc[nH]c1=S | inactive | – | – | inactive | inactive | inactive | inactive | inactive | 54.9 µM (active) and inactive | –
16 | CC(C)[C@@H]1CC[C@@H](C)C[C@H]1O | inactive | inactive | – | inactive | inactive | inactive | inactive | inactive | inactive | inactive
17 | O=C(O)c1[nH]n(-c2ccc(S(=O)(=O)O)cc2)c(=O)c1N=Nc1ccc(S(=O)(=O)O)cc1 | inactive | inactive | – | inactive | inactive | inactive | inactive | inactive | inactive | –
18 | Cc1ccccc1C(OCCN(C)C)c1ccccc1 (configuration not stated) | inactive | inactive | – | inactive | inactive | inactive | inactive | inactive | – | –
19 | NC(=O)NC1NC(=O)NC1=O (configuration not stated) | inactive | – | – | – | inactive | inactive | inactive | inactive | inactive | inactive
20 | O=C(O)c1cc(N=Nc2ccc(S(=O)(=O)Nc3ccccn3)cc2)ccc1O | inactive | inactive | – | inactive | inactive | inactive | inactive | inactive | inactive | –

Row | SMILES | outcome [1] | outcome [2] | outcome [3] | outcome [4] | outcome [5] | Potency [6] | Potency [7] | Potency [8] | Potency [9] | outcome [10]
21 | C/C=C/c1ccc(OC)cc1 | inactive | – | – | inactive | inactive | inactive | inactive | inactive | inactive | –
22 | c1ccc2[nH]ccc2c1 | inactive | – | – | – | inactive | 2.69 µM (active) and inactive | 1.35 µM (active) and inactive | 42.9 µM (active) and inactive | inactive | inactive
23 | O=c1ccc2ccccc2o1 | inactive | inactive | – | – | inactive | inactive | inactive | inactive | inactive | –
24 | CCCCOC(=O)CC(CC(=O)OCCCC)(OC(C)=O)C(=O)OCCCC | inactive | inactive | – | – | inactive | inactive | inactive | inactive | inactive | inactive
25 | CC(O)CN(CCN(CC(C)O)CC(C)O)CC(C)O (configuration not stated) | inactive | inactive | – | inactive | inactive | inactive | inactive | inactive | inactive | –
26 | CNC[C@H](O)c1cccc(O)c1 | inactive | – | – | – | inactive | inactive | – | inactive | inactive | –
27 | Oc1ccc(/C=C/c2cc(O)cc(O)c2)cc1 | inactive | – | – | – | inactive | inactive | inactive | inactive | inactive | inactive
28 | O=S(=O)(O)NC1CCCCC1 | inactive | – | – | inactive | inactive | inactive | – | inactive | inactive | –
29 | Cc1ccc(C)c(OCCCC(C)(C)C(=O)O)c1 | inactive | inactive | – | – | inactive | inactive | inactive | inactive | inactive | –
30 | O=C(C1CCCCC1)N1CC(=O)N2CCc3ccccc3C2C1 (configuration not stated) | inactive | inactive | – | – | inactive | inactive | inactive | inactive | inactive | inactive
31 | Cc1ccc(S(=O)(=O)NC(=O)NN2CCCCCC2)cc1 | inactive | – | – | – | inactive | inactive | inactive | inactive | inactive | inactive
32 | Cc1cc(=O)[nH]c(=S)[nH]1 | inactive | – | – | inactive | inactive | inactive | inactive | inactive | inactive | –
33 | NC(N)=NC(=O)c1nc(Cl)c(N)nc1N | inactive | – | – | – | inactive | inactive | inactive | inactive | inactive | inactive
34 | O=C(c1ccccc1)c1ccccc1 | inactive | – | – | inactive | inactive | inactive | – | inactive | inactive | –
35 | O=C1CN(/N=C/c2ccc([N+](=O)[O-])o2)C(=O)N1 | inactive | – | – | – | inactive | inactive | – | inactive | inactive | inactive
36 | CCCCC1C(=O)N(c2ccccc2)N(c2ccccc2)C1=O | inactive | inactive | – | inactive | inactive | inactive | inactive | inactive | inactive | inactive
37 | O=C(O)CS | inactive | – | – | inactive | inactive | inactive | – | inactive | inactive | –
38 | COc1ccc2[nH]cc(CCNC(C)=O)c2c1 | inactive | – | – | – | inactive | inactive | inactive | inactive | inactive | –
39 | COc1c2occc2cc2ccc(=O)oc12 | inactive | – | – | – | inactive | inactive | – | inactive | inactive | –
